Measured values as given in PubChem BioAssay (NCATS).
Inconclusive results are not listed. A number with no mark means an inactive call. The source made the active and inactive calls. Calls follow the shape of the dose curve; as a rule, active = well fitted inhibition curve with a large enough effect; inconclusive = small, poorly fitted or top-dose-only effect; inactive = flat fitted curve, though single readings scatter.

System: NIH3T3
Assay: Cytotoxic Profiling of Annotated Libraries Using Quantitative High-Throughput Screening (AID 1296008); also: nearly all actives have a fitted effect of over 60% in size
Conditions: Five cell lines viability, CellTiter-Glo ATP luminescence, 48-72 h; max response: active compounds read low
How it was run: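 Cytotoxicity was measured as CellTiter-Glo ATP luminescence, read after 10 min at room temperature. Compound treatment of the cells lasted 48 or 72 hr at 37 degrees Celsius in a qHTS format.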
% is scaled to controls: 0 for no effect and ±100 for the full control effect.

SMILES | outcome | max response [%]
CC(=O)NCCCCn1c2c(c3ccccc31)C(=O)NCC2 | inactive | 
Cc1nnc(C(C)C)n1C1CC2CCC(C1)N2CCC(NC(=O)C1CCC(F)(F)CC1)c1ccccc1 (stereo not given) |  | -0.909
CC1=CC[C@]2(C(=O)O[C@@H]3O[C@H](CO[C@@H]4O[C@H](CO)[C@@H](O[C@@H]5O[C@@H](C)[C@H](O)[C@@H](O)[C@H]5O)[C@H](O)[C@H]4O)[C@@H](O)[C@H](O)[C@H]3O)CC[C@]3(C)C(CCC4[C@@]5(C)C[C@@H](O)[C@H](O)[C@@](C)(CO)C5CC[C@]43C)C2C1C (stereo not given in full) | inactive | 
COc1ccc(/C=C/C(=O)O[C@@H]2[C@@H](O)[C@H](C)O[C@@H](OC3C4C=COC(O[C@@H]5O[C@H](CO)[C@@H](O)[C@H](O)[C@H]5O)C4C4(CO)OC34)[C@@H]2O)cc1OC (stereo not given in full) |  | 0.929
C=C(C)[C@H]1C[C@@H](O)C(=C)CC[C@@H](O)C(=C)[C@@H](O)C1 |  | -1.51
CC1(C)CC2C(O)C3=C(CC(C)(O)C2C1)C(=O)OC3O (stereo not given) | inactive | 
Oc1ccc([C@H]2COc3cc(O)ccc3C2)cc1 |  | 3.41
CC(=C/C(=O)O)/C=C/[C@]1(O)[C@@]2(C)CO[C@]1(C)C[C@H](O[C@@H]1O[C@H](CO)[C@@H](O)[C@H](O)[C@H]1O)C2 |  | -8.59
C[C@@H]1C(=O)O[C@H]2[C@H]1CC[C@@]1(C)C(=O)C=C[C@](C)(O)[C@H]21 |  | -2.11
CC1(C)C[C@H]2C3=CCC4[C@@]5(C)CC[C@H](O[C@H]6O[C@H](C(=O)O)[C@@H](O)[C@H](O)[C@H]6O[C@H]6O[C@H](CO)[C@@H](O)[C@H](O)[C@H]6O[C@@H]6O[C@H](CO)[C@@H](O)[C@H](O)[C@H]6O)[C@](C)(CO)C5CC[C@@]4(C)[C@]3(C)CC[C@@]2(C)[C@H](O[C@@H]2OC[C@H](O)[C@H](OC3O[C@H](CO)[C@@H](O)[C@H](O)[C@H]3O)[C@H]2O)[C@@H]1O (stereo not given in full) |  | 4.34
